From PubChem
aSyn UTR act: Activators via SNCA 5'UTR binding, MLPCN; actives 7.1% (n = 300,000); alpha-synuclein 5'UTR reporter, activators screen; activity score, % (tested at 7.5 µM), hits read low; AID 1814, 2009; in the data active = activity score below about -60%
The depositor's hits bear a star. Not all results are given here.

SMILES	aSyn UTR act
O=C(Nc1nccs1)c1ccc([N+](=O)[O-])cc1	-75.0*
O=C1CC(/C=C/c2ccc(Cl)cc2)=Nc2ccccc2N1	-225.7*
O=C(N/N=C/C(Br)=C/c1ccccc1)C(O)c1ccccc1 (stereo not given)	-74.3*
Cc1cc(NC(=O)c2ccc(Br)c([N+](=O)[O-])c2)no1	-81.1*
NS(=O)(=O)c1ccc(CCNC(=O)c2ccc3ccccc3n2)cc1	-82.9*
Cc1ccc2nc(NC(=O)C3CC3C)sc2c1 (stereo not given)	-104.9*
CC1=Nc2cc(C(=O)NCc3ccco3)ccc2Sc2ccc(C)cc21	101.2
O=C(NCc1ccco1)c1noc2c1CCCCC2	-76.7*
O=c1cccc2n1Cc1cc3ccccc3nc1-2	-151.9*
CCc1sc(C(=O)Nc2nc(C)cs2)cc1C	-81.9*
Cc1cc(N/N=C/c2ccncc2)nc2ccccc12	-137.0*
Cc1ccc(CNC(=O)Nc2cccs2)cc1	-115.4*
NS(=O)(=O)c1ccc2nc(NC(=O)Nc3ccc(F)cc3)sc2c1	-97.5*
O=C(O)c1ccccc1N/N=C\c1ccnc2ccccc12	76.2
O=C(CNC(=S)NC(=O)C1CCCCC1)c1ccccc1	-125.7*
CC(=O)c1cnc2cc(-c3ccc(Cl)cc3)nn2c1C	-94.5*
CCCCOc1cccc(C(=O)Nc2ccc(NC(=O)c3cccs3)cc2)c1	64.4
COc1ccc(-n2nc([N+](=O)[O-])c(=NCc3ccco3)n2O)cc1	-83.2*
Clc1ccc(-c2csc(N3CCCCCC3)n2)cc1	-85.3*
CCc1ccc(C(=O)N/N=C(\C)c2ccncc2)s1	-93.2*
CN(c1ccc(C(=O)Nc2cccc(O)c2)cc1)S(=O)(=O)c1ccccc1	-104.5*
CN(C(=O)c1ccco1)c1nnc(C23CC4CC(CC(C4)C2)C3)s1	-143.5*
Cc1nc(-c2ccc(Cl)cc2)sc1C1(C)CC(c2cccnc2)=NO1 (stereo not given)	-122.1*
Cc1cccc2c1-c1sc(C(=O)N3CCCCC3)cc1CO2	-99.7*
C/C(Cl)=C\Cn1c(O)c(N=NC(N)=S)c2cc(Br)ccc21	70.1
SMILES	aSyn UTR act
O=C(Nc1ccc(N2CCOCC2)c2nonc12)C1CCCC1	-142.0*
CCOc1ccc(N2C(=O)C(Cl)=C(Nc3ccccc3O)C2=O)cc1	-183.7*
Cc1cc(N2CCOCC2)nc2ccc(NC(=O)CCC(=O)N3CCN(c4ccccc4F)CC3)cc12	-126.8*
CCc1ccc(-c2csc(-c3c[nH]c4ccccc34)n2)cc1	-307.9*
Cc1ccc(O)c(C2=NNC(c3ccc(Cl)cc3)C2)c1 (stereo not given)	-127.6*
COc1ccc(-c2nc(SC)n(C(=O)c3ccco3)n2)cc1	-129.9*
CC1CCN(C(=O)CCN2C(=O)/C(=C/c3cccs3)SC2=S)CC1	-74.7*
O=C(NCC1CCCO1)c1cc(-c2ccc(F)cc2)no1 (stereo not given)	-263.6*
CC(C)CCNC(=O)c1ccc(Cl)c(N)c1	-81.3*
FC(F)(F)Oc1ccc(Nc2nc3ccccc3o2)cc1	-259.5*
NC(N)=N/N=C/c1ccc(OCc2ccccc2)cc1	-69.5*
COc1ccccc1C(=O)N(CCC1CCCN1C)c1nc2ccccc2s1 (stereo not given)	-103.2*
O=c1c2cnn(-c3ccccc3)c2ncn1CCc1ccccc1	-113.7*
CN(C)S(=O)(=O)c1cccc(NC(=S)N/N=C/c2cc(Br)ccc2O)c1	69.4
CCc1nnc(NC(=O)Nc2ccc(OC)cc2)s1	-162.1*
Cc1ccccc1OCc1nc2ccccc2n1C	-169.8*
O=C(NCCC1=CCCCC1)c1ccc(Br)o1	-82.8*
O=C(Nc1ccc2c(c1)OCO2)c1cnc2n(c1=O)CCS2	-125.3*
COCCCn1c(SCC(=O)Nc2ccc(C(C)=O)cc2)nc2ccccc2c1=O	-84.0*
Cc1ccc(NC(=S)Nc2ccc3cn[nH]c3c2)cc1	-83.3*
COC(=O)c1ccc(NC(=O)c2nc(S(=O)(=O)Cc3cccc(C)c3)ncc2Cl)cc1	55.1
CN1CCSc2ccc(C(=O)Nc3cccc(F)c3)cc21	-133.6*
Nc1n[nH]c2ccccc12	-61.6*
Cc1nc(N)sc1-c1csc(Nc2cccc(O)c2)n1	-78.7*
COc1ccc(C(=O)NN/C(=N/S(=O)(=O)c2ccc(C)cc2)c2ccccc2)cc1	-80.9*
SMILES	aSyn UTR act
Cn1nnc(NC(=O)c2ccc(C(C)(C)C)cc2)n1	-94.9*
Cc1ccc(C(=O)N2CCN(c3ccc(NC(=S)NC(=O)c4cccs4)cc3)CC2)cc1	52.0
Cc1ccccc1OCC(=O)N/N=C/c1ccc([N+](=O)[O-])o1	-68.4*
CN(c1ccc(C(=O)Nc2ccccn2)cc1)S(=O)(=O)c1ccccc1	-132.8*
C=CCn1c(O)c(N=NC(=S)Nc2ccc(OC)c(Cl)c2)c2ccccc21	60.8
CN(C)c1ccc(-c2sc(Nc3ccccc3)n[n+]2-c2ccc(F)cc2)cc1	-203.5*
c1ccc(CSc2n[nH]c(-c3ccco3)n2)cc1	-63.7*
Nc1ccc2c(c1)C(=O)C(=O)c1ccccc1-2	129.7
CCCCNc1ncnc2c1cnn2-c1ccccc1	-259.8*
COc1ccc(-c2nnc(-c3ccc(N(C)C)cc3)o2)cc1	-147.7*
CNc1ccc(/C=C2\COc3ccccc3C2=O)cc1[N+](=O)[O-]	-117.5*
